Assay outcomes (PubChem)
Hits are enriched below; roughly 21% of the tested compounds scored in any of these assays.
Pf growth 48h: P. falciparum growth inhibition at 48 hours (one generation); P. falciparum luciferase growth in erythrocytes, 48 h; Potency, µM (top dose mostly 28.7 µM), for the others: at the top dose activity change, negative = inhibition, hits mostly inhibitors; 310,000 compounds, 5.9% hits; AID 504832; note: potency is the fitted concentration of half-maximal effect; % is set by controls: 0 for no effect and ±100 for the full control effect
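First compound was added to culture medium, then infected red cells at 0.1% parasitemia and 2% hematocrit (final). After incubation at 37 C under 5% CO2, luciferase detection reagent was dispensed and light output recorded.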
CHX counter: counter-screen hit for Shiga toxin inhibitors, cycloheximide. cell reporter, cycloheximide protein synthesis inhibition counterscreen. max response, %. 300,000 compounds, 12% hits. AID 2314; in the data active = max response mostly above about 13%, no sharp cut-off; inactive = mostly below about 14%; note: read at 38.3 µM for the half of the compounds with a filed dose; 0% is about no effect
Pf growth 96h: P. falciparum growth inhibition at 96 hours; P. falciparum luciferase reporter growth, 96 h; Potency, µM (titrated, usually from 28.7 µM), without a hit: at the top dose activity change, negative = inhibition, hits mostly inhibitors; 320,000 compounds, 6.9% hits; note: potency is the fitted concentration of half-maximal effect; % is set by controls: 0 for no effect and ±100 for the full control effect
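Infected RBCs, 2% Hct / 0.05% parasitemia final; luciferase-reporter P. falciparum; cpd 96 h, 37 C, 5% CO2; luciferase detection reagent; luminescence.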
Shiga toxin inh: Shiga toxin inhibition; 290,000 compounds, 9.2% hits; Vero cells, Shiga toxin protein synthesis inhibition reporter; inhibition, % at 38.7 µM; AID 2315; in the data active = inhibition mostly above about 28%, no sharp cut-off; inactive = mostly below about 43%; note: 0% is about no effect
Numbers without * were called inactive; i = inactive; ? = inconclusive; . = no result shown; [ ] = remark or other dose. Unless noted, calls come from the whole dose curve; as a rule, active = well fitted inhibition curve with a large enough effect; inconclusive = small, poorly fitted or top-dose-only effect, or another doubt; inactive = no such curve, though single readings can be large or run the other way.

SMILES	Pf growth 48h	CHX counter	Pf growth 96h	Shiga toxin inh
CC(C)c1ccc(C2/C(=C(\O)c3ccc4c(c3)OCCO4)C(=O)C(=O)N2CCN2CCOCC2)cc1 (configuration not stated)	7%	-5	?	3
Cc1ccc(C)c(OCCCNC2CCCC2)c1C	12µM*	-2	?	16
CS(=O)(=O)N1CCN(c2ccccc2NC(=O)c2ccc([N+](=O)[O-])o2)CC1	?	-2	11%	-3
C[C@@H](CN1C2=NC[C@H](C)N2C[C@H]1Cc1ccc(O)cc1)NC(=O)CCC1CCCCC1	-14%	-4	?	-11
COc1ccc(CCNC(=O)c2ccc(CNS(=O)(=O)c3ccc(C(C)(C)C)cc3)cc2)cc1OC	?	1	13µM*	-4
COc1ccc(C(=O)Nc2ccccc2C(=O)NC(Cc2ccc(O)cc2)C(=O)NNC(=O)c2ccncc2)cc1 (configuration not stated)	12µM*	9	151%	23
O=c1c2ccccc2c(-c2cccc(C(F)(F)F)c2)nn1-c1ccccc1	?	-4	9.3µM*	-4
CC(C)CNC(=S)N(CCCO)Cc1cc2cc3c(cc2[nH]c1=O)OCO3	112%	6	-25%	-19
COc1ccc(-c2ccccc2[C@H]2[C@@H]3C=CC[C@@H](C)[C@@H]3C(=O)N2Cc2ccccc2)cc1	.	28	.	i
Cc1ccc(S(=O)(=O)Oc2ccc(/C=C(/NC(=O)c3ccccc3)C(=O)Nc3ccccc3)cc2)cc1	?	4	9.3µM*	-9
CCNc1nnc(SCC(=O)NC2CCCCCC2)s1	0%	.	2%	.
COc1cccc(-c2nc(-c3ccccn3)no2)c1OC	64%	37*	-13%	134*
COc1ccc(N2C(=O)CSC2c2ccccc2F)c(OC)c1 (configuration not stated)	-5%	-3	18%	13
Cc1cc(C)c(S(=O)(=O)c2cccc(Cl)c2)c(Cl)n1	10µM*	22	?	27
Cc1nc2sccn2c(=O)c1S(=O)(=O)N1CCN(c2cccc(C(F)(F)F)c2)CC1	?	1	10µM*	-3
Fc1ccc(Oc2nc(-c3ccccc3)nnc2C(F)(F)F)cc1	1%	-2	-6%	-1
Cc1ccc(S(=O)(=O)Nc2cccc(C(=O)N3CCN(c4ccccc4O)CC3)c2)cc1F	1.5µM*	.	?	.
COCCN(CC(=O)Nc1cccc(C)c1C)C(=O)c1ccc(-n2cccn2)cc1	?	.	-23%	.
NC(=O)C1CCN(c2nc(-c3cccs3)cs2)CC1	16%	.	8%	.
O=C1NC(=O)C2(Cc3cc([N+](=O)[O-])ccc3N3CCN(C(=O)c4ccccc4)CC32)C(=O)N1 (configuration not stated)	-13%	-2	18%	-13
CC(=O)Nc1ccc(S(=O)(=O)N(C)CC(=O)OCCOc2cccc(C)c2)cc1	10%	1	31%	12
O=Cc1c[nH]c2ccccc12	.	8	.	-5
CC(=O)c1ccc(N2CCN(S(=O)(=O)c3c(C(=O)N4CCCC4)c(C)n(C)c3C)CC2)cc1	1%	18	18%	30
O=C(NCCCNc1ccnc2cc(Cl)ccc12)c1ccccc1F	0.47µM*	9	0.41µM*	3
Cc1nc2sc(-c3ccccc3)cc2c(=O)n1-n1cccc1	80%	42*	102%	113*
SMILES	Pf growth 48h	CHX counter	Pf growth 96h	Shiga toxin inh
CC(=O)Nc1ccc(OCc2cnc(Cl)s2)cc1	29%	25*	-13%	35
O=C(C1COc2ccccc2O1)N1CCCCC1 (configuration not stated)	14%	.	-7%	.
C=CCSC1=N/C(=C\c2sccc2C)C(=O)S1	17%	-2	64%	-14
CCc1cc(=O)oc2c3c(cc(OCC(=O)NCc4ccccn4)c12)OC(C)(C)CC3	?	-1	?	-3
O=C(/C=C/c1ccc(-c2ccccc2[N+](=O)[O-])o1)c1ccccc1	-1%	51*	-20%	96*
COc1ccc(CCNC(=O)COC(=O)c2ccc(N3CCCC3=O)cc2)cc1	-7%	-3	10%	1
Cc1cccc(OCCn2c(=O)n(C)c3ccccc32)c1	.	67*	?	115*
O=C(CSc1cnc2ccccc2n1)NC1CCCC1	.	5	28%	44
CCCS(=O)(=O)N1CCC(C(=O)NCCCOC(C)C)CC1	3%	4	9.3µM*	-21
CCOC(=O)CN1N=C(/C=C/c2ccc(OCC)cc2)CCC1=O	54%	30*	?	34
Cc1ccn2cc(CSc3ccccc3N)nc2c1	173%	46*	109%	105*
CC1CCC(NC(=O)COC(=O)CNC(=O)c2ccc3ccccc3c2)CC1 (configuration not stated)	2%	.	-16%	.
CCCCn1c(N2CCC(Cc3ccccc3)CC2)nc2c1c(=O)[nH]c(=O)n2C	9.3µM*	-3	?	-4
CCN(CC)S(=O)(=O)c1ccc(OC)c(NC(=O)C2CC(=O)N(c3ccc(C)cc3)C2)c1 (configuration not stated)	?	-6	21%	-4
C/C(N)=C(/C#N)C(=O)COC(=O)CNC(=O)c1ccc(Cl)cc1Cl	13%	13*	9%	68*
O=C1CC(c2ccco2)CC2=C1C1c3ccccc3C(=O)N1c1ccccc1N2 (configuration not stated)	?	-2	28%	-4
COc1ccccc1NC(=O)C1Cc2ccccc2CN1C(=O)c1ccco1 (configuration not stated)	?	-4	-19%	32
Cc1cc(=O)oc(C)c1C(=O)NCCC(C)C	25%	-2	4.1µM*	-1
COc1cccc(NC(=O)C2COc3ccccc3O2)c1 (configuration not stated)	82%	60*	?	.
C=CCn1c(=O)c2ccccc2n2c(SCC(=O)NCC)nnc12	-2%	-6	33%	-6
CC(=O)N1CCN(Cc2nc3scc(-c4ccccc4)c3c(=O)[nH]2)CC1	?	-3	13µM*	11
CCc1nnc(NC(=O)CCc2ccccc2OC)s1	0%	-2	2%	19
Cc1cccc(N2CCN(C(=O)CCCSc3nc4ccccc4[nH]3)CC2)c1C	?	-2	9.3µM*	-20
O=c1c(Cc2ccccc2)c(O)ccn1Cc1ccc2c(c1)OCO2	-11%	2	-6%	-3
NS(=O)(=O)c1ccc2c(c1)oc(=O)c1cc(S(N)(=O)=O)ccc12	-6%	0	0%	19
SMILES	Pf growth 48h	CHX counter	Pf growth 96h	Shiga toxin inh
O=C(N[C@@H](Cc1ccccc1)C(=O)NC1CCCCCC1)c1ccco1	.	53*	16%	98*
COc1ccc(-c2cc(C(=O)NC3=NCCS3)c3ccccc3n2)cc1OC	-9%	27*	?	46
CCOC(=O)C1CCCN(Cc2cc(Br)c(OC)cc2OC)C1 (configuration not stated)	-3%	-2	?	15
COc1ccc(OCc2nc3ccccc3[nH]2)cc1	115%	30	.	152*
COc1ccccc1Oc1ccc(N/C=C/C(=O)c2ccc(C)o2)cc1	-7%[5.75 µM]	25*	15%	135*
Cc1nnc2c3ccccc3c(Cl)nn12	46%	2	?	17
CCOC(=O)C1CCCN(C(=O)CCNS(=O)(=O)c2cc(Br)cnc2N)C1 (configuration not stated)	-3%	-2	97%	-5
COc1ccc(NC(=O)CS(=O)c2ccccc2Cl)cc1 (configuration not stated)	128%	15*	4%	36
COc1ccc2c(CC(=O)Nc3cccc(S(=O)(=O)N4CCOCC4)c3)coc2c1	?	-1	2.3µM*	-4
COCCN(Cc1cc2c(C)cc(C)cc2nc1Cl)C(=O)c1ccccc1F	?	1	1.9µM*	-12
